TrxR1 inh-1: inhibitors of rat thioredoxin reductase 1; O89049; recombinant rTrxR1, NADPH fluorescence consumption, selenite substrate; Potency, µM (highest dose often 114 µM), for inactives: at the highest dose activity change, negative = inhibition, hits mostly inhibitors; 390,000 tested, 1% active; also: potency is read from the fitted curve at half-maximal effect; % is scaled to controls: 0 for no effect and ±100 for the full control effect; nearly all actives have a fitted effect of over 65% in size
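Rat TrxR1 (90 nM in the dispensed reagent) was pre-reduced with 400 uM NADPH for 5 min at room temperature, then incubated with compound for 15 min. After 400 uM selenite was added, NADPH fluorescence (Ex 340/Em 450 nm) was followed for 8 min.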
USP1-UAF1 inh: USP1/UAF1 (human) deubiquitinase inhibition | AID 743255 | recombinant USP1/UAF1, Ub-Rhodamine cleavage fluorescence | O94782 | Potency, µM (doses to about 57.1 µM), inactives show at the highest dose activity change, negative = inhibition, usual class: inhibitors | 390,000 tested, 0.23% active; also: potency is read from the fitted curve at half-maximal effect; % is scaled to controls: 0 for no effect and ±100 for the full control effect; nearly all actives have a fitted effect of over 60% in size
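1 nM enzyme complex + cpd, 15 min RT; start with Ub-Rho 150nM final; kinetic fluorescence ex 480/em 540, 6 reads q60 s. Buffer 50mM HEPES pH 7.8, 0.5mM EDTA, 0.1 mg/ml BSA, 1mM TCEP, 0.01% Tween-20.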
TrxR1 substrate: substrates of rat thioredoxin reductase 1. O89049. purified TrxR1 substrate turnover, NADPH consumption readout. Potency, µM (titrated, usually from 114 µM), for inactives: top-dose activity change, negative = substrate turnover. 390,000 tested, 0.01% active; also: potency is read from the fitted curve at half-maximal effect; % is scaled to controls: 0 for no effect and ±100 for the full control effect; nearly all actives have a fitted effect of over 50% in size
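Rat TrxR1, dispensed at 90 nM, was prereduced with 400 uM NADPH (final) for 5 min at ~22 deg C, then incubated with compound 15 min before 400 uM selenite. A first-read NADPH fluorescence drop versus no-compound background flagged substrates.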
Coupling enz: counter-screen for Giardia aldolase inhibitors: coupling enzyme system | activity change, negative = inhibition, % at 58.2 µM, hits read low | 290,000 tested, 0.67% active | coupling enzyme system counterscreen, AmpLite Red fluorescence; in the data active = activity change below about -30%; also: % is scaled to controls: 0 for no effect and ±100 for the full control effect
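First, compound is pin-transferred into glyceraldehyde-3-phosphate coupling-enzyme reagent at 57.5 uM final and held 10 min at RT. Next, substrate, coupling system and AmpLite Red are added. After 20 min RT, fluorescence (525/598 nm) is read.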
GALK inh: galactokinase (human) inhibition; AID 1868; P51570; 270,000 tested, 0.007% active; Purified GALK, Kinase-Glo residual ATP luminescence; Potency, µM (top dose mostly 57.5 µM), inactives show top-dose activity change, negative = inhibition, most hits filed as inhibitors; also: potency is read from the fitted curve at half-maximal effect; % is scaled to controls: 0 for no effect and ±100 for the full control effect
Target sequence (P51570 whole entry, looked up): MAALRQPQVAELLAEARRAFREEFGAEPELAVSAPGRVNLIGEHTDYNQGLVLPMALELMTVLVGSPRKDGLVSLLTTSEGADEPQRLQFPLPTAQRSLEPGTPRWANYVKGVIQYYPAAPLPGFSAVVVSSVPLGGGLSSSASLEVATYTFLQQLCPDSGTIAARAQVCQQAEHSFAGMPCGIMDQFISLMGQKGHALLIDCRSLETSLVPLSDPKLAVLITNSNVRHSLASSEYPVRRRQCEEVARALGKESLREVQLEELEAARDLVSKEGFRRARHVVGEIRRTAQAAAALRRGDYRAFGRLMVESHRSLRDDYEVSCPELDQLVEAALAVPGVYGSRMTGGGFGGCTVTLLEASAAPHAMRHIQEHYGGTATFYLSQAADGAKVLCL
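The enzyme phosphorylates galactose (100 uM) using ATP (35 uM); inhibition is detected as higher residual ATP, quantified by bioluminescence after 1 h reaction at room temperature, pH 8.0.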
GR counterassay: counter-screen for TrxR1 inhibitors: human glutathione reductase inhibition. shares compounds with TrxR1 inh-1. purified GR, DTNB reduction absorbance 405 nm kinetic. activity change, negative = inhibition, % at 57.1 µM. 55 tested, under 10 active
TrxR1 inh-2: rat TrxR1 inhibition, primary screen retest. 55 tested, 50% active. recombinant TrxR1, NADPH fluorescence consumption, selenite substrate. Potency, µM, actives largely listed as inhibitors. shares compounds with TrxR1 inh-1
TrxR1 insulin MOA: TrxR1 inhibitors: insulin reduction mechanism-of-action test; AID 652037; shares compounds with TrxR1 inh-1; TrxR1 Trx-coupled insulin reduction, NADPH absorbance 340 nm; Potency, µM; 55 tested, 20% active;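 active = compounds with a measured potency under 100 micromolar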
TrxR1 inh-3: inhibitors of rat thioredoxin reductase 1, DTNB reduction; shares compounds with TrxR1 inh-1; purified TrxR1, DTNB reduction, A412; Potency, µM; 55 tested, 90% active; AID 652256;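 active = a half-inhibiting concentration could be measured and was below 100 µM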
An asterisk follows results filed as active; i = inactive; ? = inconclusive; / = not tested or not shown; [ ] = remark or other dose. Sampled rows, rich in hits. Any-hit rate of the full collection: about 1.5%. Unless noted, calls follow the shape of the dose curve; as a rule, active = well fitted curve in the direction sought with a large enough effect; inconclusive = small, poorly fitted or top-dose-only effect, or another doubt; inactive = no such curve, though single readings can be large; an effect the other way counts as inactive or inconclusive.

SMILES | TrxR1 inh-1 | USP1-UAF1 inh | TrxR1 substrate | Coupling enz | GALK inh | GR counterassay | TrxR1 inh-2 | TrxR1 insulin MOA | TrxR1 inh-3
O=C(Nc1ccccc1)c1ccc2nc(-c3ccco3)c(-c3ccco3)nc2c1 | 4µM* | -21% | -6% | -38* | -3% | -27 | 3.8* | i | 1.6µM*
O=C(Nc1ccc(N2CCOCC2)cc1)c1ccc2nc(-c3ccco3)c(-c3ccco3)nc2c1 | -20% | -4% | 1%[57.1 µM] | -3 | -3% | / | / | / | /
CCC(NC(=O)NCc1ccccc1)(C(F)(F)F)C(F)(F)F | 1% | -10% | -1% | 0 | 0% | / | / | / | /
Cc1oc(-c2ccc(Cl)cc2)nc1CS(=O)CC(=O)NC1CCCCCC1 (stereo not given) | ? | -7% | -3% | / | 0% | / | / | / | /
CCOc1ccc(N=C2NC(=O)S/C2=C\c2ccc(Cl)cc2)cc1 | 4%[57.1 µM] | -5% | 6%[57.1 µM] | 2 | -1% | / | / | / | /
CO[C@@H]1COC(=O)CCC[C@@H](C)[C@H](OC)COC(=O)[C@H](Cc2ccccc2)NC(=O)C/C=C\[C@H]1C | / | / | / | 1 | / | / | / | / | /
CCOC(=O)Nc1ccc(/C=C/c2ccnc3ccccc23)cc1 | 12%[0.0914 µM] | / | 3% | / | / | / | / | / | /
CCC(C)(C)n1nnnc1C(c1ccc(O)c(OC)c1)N1CCc2ccccc2C1 (stereo not given) | 0.079µM* | -10% | 7% | -1 | -3% | 8 | 0.34* | i | 0.011µM*
C[C@@H]1CC=C[C@H]2[C@H]1C(=O)N(Cc1ccccc1)[C@H]2c1ccc2ccccc2c1Br | 16µM* | -21% | -9% | -4 | -1% | -11 | 5.3* | i | 0.95µM*

Screens (PubChem)
